Outcome and AC50 data for eleven molecules are collected here from PubChem BioAssay (EPA / NIEHS).

Records with an inconclusive call do not appear. Calls of active or inactive are those of the source. Rule for the calls, unless noted: active = hit-call score of the fitted dose curve at least 0.9, where 1 is the maximum; inactive = score below 0.9.

The nature of assay [1]: ATG_NFI_CIS: Attagene CIS-FACTORIAL HepG2 Assay for human Nuclear Factor I (NFI) (AID 2282989). To be noted: HepG2 cis-regulatory reporter, NFI response element transcription; actives raise or lower the signal. In outline:
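Reporter transcription driven by endogenous transcription factors in HepG2 cells; 24 h treatment. Quantitation by labelled RT-PCR fragments on capillary electrophoresis, gain- or loss-of-signal relative to DMSO.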

Assay [2] concerns the target Myc proto-oncogene protein (Homo sapiens) (UniProt P01106). In words: ATG_Myc_CIS: Attagene CIS-FACTORIAL HepG2 Assay for human Myelocytomatosis (Myc) Proto-Oncogene Transcription Factor (AID 2282990). As to conditions: HepG2, Attagene cis-reporter transcription factor activity; actives raise or lower the signal. The method in brief: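 Cells of the HepG2 human liver line bear multiple cis-driven reporter transcription units. Reporter mRNA after 24 h exposure is reverse-transcribed, amplified, labelled and resolved by capillary electrophoresis, with gain- or loss-of-signal fitting relative to DMSO.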

Assay [3] in a line: ATG_NF_kB_CIS: Attagene CIS-FACTORIAL HepG2 Assay for human Nuclear Factor Kappa B (NF-kB) (AID 2282991). To be noted: HepG2 Attagene cis-factorial NF-kB reporter mRNA; actives raise or lower the signal. In outline:
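HepG2, transient multi-reporter transfection, cis promoter elements (endogenous TFs). 24 h exposure. Total RNA → RT → PCR → 6-FAM label → HpaI → CE. Gain/loss vs DMSO.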

Assay [4] is described as follows: ATG_Oct_MLP_CIS: Attagene CIS-FACTORIAL HepG2 Assay for human Octamer-Binding Transcription Factor (Oct) (AID 2282993). As to conditions: HepG2 Attagene cis-factorial Oct reporter, mRNA; actives raise or lower the signal. In outline:
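Transfected HepG2 cells, 24 h treatment. Reporter mRNA quantified by RT-PCR–capillary electrophoresis; bidirectional fitting against DMSO.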

Assay [5] addresses Cellular tumor antigen p53 (Homo sapiens) (UniProt P04637). In words: ATG_p53_CIS: Attagene CIS-FACTORIAL HepG2 Assay for human p53 Transcription Factor (AID 2282994). As to conditions: HepG2 p53 cis-element reporter, Attagene mRNA; actives raise or lower the signal. The method in brief: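 HepG2, transient MRTU transfection (cis promoter elements, endogenous TFs); 24 h dosing; RNA isolation, RT-PCR, 6-FAM primer extension, HpaI digest, CE fluorescence; bidirectional fit vs DMSO.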

Assay [6] concerns the target human Peroxisome Proliferator-activated Receptor delta (PPARd), PPARD (gene 5467) (UniProt Q03181). In words: ATG_PPARd_TRANS: Attagene TRANS-FACTORIAL HepG2 Assay for human Peroxisome Proliferator-activated Receptor delta (PPARd) (AID 2283002; active = hit-call score of the fitted dose curve at least 0.9, where 1 is the maximum). The method in brief:
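Cell-based TRANS reporter: HepG2, transient MRTU transfection, 24 h exposure. Readout = reporter mRNA (RT-PCR/CE, 6-FAM). Gain-of-signal fit vs DMSO control.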

Assay [7] concerns the target human Retinoic Acid Receptor beta (RARb), RARB (gene 5915) (UniProt P10826). The assay is described as follows: ATG_RARb_TRANS: Attagene TRANS-FACTORIAL HepG2 Assay for human Retinoic Acid Receptor beta (AID 2283004; active = hit-call score of the fitted dose curve at least 0.9, where 1 is the maximum). In outline: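 HepG2 cells were transiently transfected with GAL4-UAS reporter units that report activity of exogenous chimeric NR-Gal4 proteins, then exposed to compound for 24 h. Reporter mRNA was quantified by RT-PCR with capillary electrophoresis fluorescence, as gain of signal over DMSO.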

The target of assay [8] is Retinoic acid receptor alpha (Homo sapiens) (UniProt P10276). The assay is described as follows: ATG_RARa_TRANS: Attagene TRANS-FACTORIAL HepG2 Assay for human Retinoic Acid Receptor alpha (RARa) (AID 2283005; active = hit-call score of the fitted dose curve at least 0.9, where 1 is the maximum). In outline:
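Reporter transcripts, measured by RT-PCR with fluorescent labeling and capillary electrophoresis after 24 h dosing, reflect activity of an exogenous human RARa–GAL4 fusion in transiently transfected HepG2. Fitted for increase relative to DMSO.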

Assay [9] addresses Nuclear receptor subfamily 1 group I member 2 (Homo sapiens) (UniProt O75469). In words: ATG_PXR_TRANS: Attagene TRANS-FACTORIAL HepG2 Assay for human Pregnane X Receptor (PXR) (AID 2283008; active = hit-call score of the fitted dose curve at least 0.9, where 1 is the maximum). The method in brief:
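Read-out is fluorescence of labelled reporter cDNA fragments separated by capillary electrophoresis after RT-PCR and HpaI digestion. Source: HepG2 cells carrying PXR-GAL4/UAS reporter constructs, treated 24 h; activity fitted upward relative to DMSO.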

For assay [10], the target named is human Retinoic Acid Receptor gamma (RARg), RARG (gene 5916) (UniProt P13631). In words: ATG_RARg_TRANS: Attagene TRANS-FACTORIAL HepG2 Assay for human Retinoic Acid Receptor gamma (RARg) (AID 2283009; active = hit-call score of the fitted dose curve at least 0.9, where 1 is the maximum). The method in brief:
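HepG2, RARg-GAL4 TRANS system, 24 h exposure; reporter mRNA by RT-PCR + CE fluorescence; increase over DMSO.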

Assay [11] concerns the target human RAR-related Orphan Receptor beta (RORb), RORB (gene 6096) (UniProt Q92753). The assay is described as follows: ATG_RORb_TRANS: Attagene TRANS-FACTORIAL HepG2 Assay for human RAR-related Orphan Receptor beta (RORb) (AID 2283010; active = hit-call score of the fitted dose curve at least 0.9, where 1 is the maximum). In outline:
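In this TRANS-format test, human HepG2 cells express chimeric NR-Gal4 fusion proteins driving GAL4-UAS reporters. After 24 h dosing, reporter transcripts are measured by fluorescent RT-PCR/capillary electrophoresis, with DMSO as negative control.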

Assay [12] is described as follows: ATG_NRF2_ARE_CIS: Attagene CIS-FACTORIAL HepG2 Assay for human Nuclear Factor Erythroid 2 Related Factor 2 (NFR2) response to Antioxidant Response Elements (ARE) (AID 2282992).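 For AC50: reporter mRNA level measured by RT-PCR and capillary electrophoresis fluorescence.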 As to conditions: HepG2 Attagene ARE/NRF2 reporter, transcription factor activity; actives raise or lower the signal. The method in brief: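 Transient MRTU transfection of HepG2; 24 h compound exposure; TriZol RNA, RT with oligo(dT), PCR, 6-FAM primer extension, HpaI cut, CE. Bidirectional fit vs DMSO.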

The nature of assay [13]: BSK_3C_TissueFactor: BioMAP Diversity Plus: 3C Assay for Tissue Factor Biomarker Activity (AID 2282997). As to conditions: BioMAP 3C HUVEC, tissue factor biomarker readout; actives raise or lower the signal. The method in brief: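 HUVEC were treated 24 h, then surface tissue factor measured by ELISA and fitted bidirectionally against DMSO. Parallel SRB total-protein staining assessed overt cytotoxicity at the same time point.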

Assay [14] is described as follows: BSK_3C_uPAR: BioMAP Diversity Plus: 3C Assay for Urokinase-type plasminogen activator receptor (uPAR) Biomarker Activity (AID 2282998). As to conditions: BioMAP 3C HUVEC, uPAR biomarker ELISA; actives raise or lower the signal. The method in brief:
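Readout: ELISA for surface uPAR. System: human umbilical vein endothelial primary cells, 24 h after chemical exposure. Analysis: bidirectional fit, DMSO baseline.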

A short description of assay [15]: BSK_3C_VCAM1: BioMAP Diversity Plus: 3C Assay for Vascular cell adhesion molecule 1 (VCAM1) Biomarker Activity (AID 2282999). As to conditions: BioMAP 3C HUVEC, VCAM1 ELISA, cytokine-stimulated; actives raise or lower the signal. In outline:
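Endothelial cells from human umbilical vein are treated with test chemical. At 24 h, VCAM-1 is measured by ELISA, and responses in either direction are fitted relative to DMSO.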
(ELISA stands for enzyme-linked immunosorbent assay.)

Assay [16] is described as follows: BSK_4H_Eotaxin3: BioMAP Diversity Plus: 4H Assay for Eotaxin 3 Biomarker Activity (AID 2283000).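 For Outcome: CCL26 protein level quantified by ELISA in parallel with SRB cytotoxicity check.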 To be noted: primary human endothelial cells (HUVEC); actives raise or lower the signal. The method in brief:
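Eotaxin-3 (CCL26) levels were measured by ELISA in HUVEC primary cultures 24 h post-dosing. Gain or loss of signal was fitted in both directions, with DMSO serving as baseline and negative control.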

Assay [17] has as its target human Peroxisome Proliferator-activated Receptor alpha (PPARa), PPARA (gene 5465) (UniProt Q07869). In words: ATG_PPARa_TRANS: Attagene TRANS-FACTORIAL HepG2 Assay for human Peroxisome Proliferator-activated Receptor alpha (PPARa) (AID 2283001; active = hit-call score of the fitted dose curve at least 0.9, where 1 is the maximum). In outline: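 Reporter transcripts from GAL4-UAS units in transfected HepG2 were quantified 24 h after dosing. Detection used reverse transcription, PCR, fluorescent primer extension and capillary electrophoresis, with DMSO as baseline.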

Read-out in assay [18]: Intercellular Adhesion Molecule 1 (ICAM1), ICAM1 (gene 3383)
The assay is described as follows: BSK_3C_ICAM1: BioMAP Diversity Plus: 3C Assay for Intercellular Adhesion Molecule 1 (ICAM1) Biomarker Activity (AID 2283003). As to conditions: primary human endothelial cells (HUVEC); actives raise or lower the signal. The method in brief: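 Human vascular endothelial primary cells, 3C conditions, 24 h treatment. ICAM-1 by ELISA.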

Assay [19] can be described thus: BSK_3C_Proliferation: Cell Proliferation Assessment in the BioMAP Diversity Plus: 3C Assay (AID 2283006).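 Note: potency may reflect either rise or fall in cell number versus DMSO.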 As to conditions: primary human endothelial cells (HUVEC). The method in brief: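 Proliferation of human vascular endothelial primary cells after 48 h dosing, quantified as SRB-stained protein at 560 nm relative to DMSO.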
The target of assay [20] is Peroxisome proliferator-activated receptor gamma (Homo sapiens) (UniProt P37231). The assay is described as follows: ATG_PPARg_TRANS: Attagene TRANS-FACTORIAL HepG2 Assay for human Peroxisome Proliferator-activated Receptor-gamma (PPARg) (AID 2283007; active = hit-call score of the fitted dose curve at least 0.9, where 1 is the maximum). The method in brief:
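Multiplexed reporter transcription units in HepG2, 24 h dosing, reporter transcripts quantified by fluorescent RT-PCR and capillary electrophoresis. Increase over DMSO scored.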

Chain of Peroxisome proliferator-activated receptor gamma (Homo sapiens) (P37231 whole entry, looked up): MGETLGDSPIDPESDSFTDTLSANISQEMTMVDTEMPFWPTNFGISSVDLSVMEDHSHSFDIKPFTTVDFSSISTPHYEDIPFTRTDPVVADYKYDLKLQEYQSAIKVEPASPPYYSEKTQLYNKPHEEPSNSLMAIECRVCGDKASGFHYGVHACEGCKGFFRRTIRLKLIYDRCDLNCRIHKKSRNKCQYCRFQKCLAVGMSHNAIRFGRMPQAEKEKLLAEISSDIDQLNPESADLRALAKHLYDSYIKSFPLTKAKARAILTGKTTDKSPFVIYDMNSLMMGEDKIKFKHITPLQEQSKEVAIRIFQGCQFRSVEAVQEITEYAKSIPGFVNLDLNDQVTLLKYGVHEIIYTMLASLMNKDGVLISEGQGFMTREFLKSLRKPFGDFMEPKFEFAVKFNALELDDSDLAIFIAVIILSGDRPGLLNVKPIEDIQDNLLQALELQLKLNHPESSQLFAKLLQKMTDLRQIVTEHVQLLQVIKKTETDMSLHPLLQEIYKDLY
Chain of Cellular tumor antigen p53 (Homo sapiens) (P04637 whole entry, looked up): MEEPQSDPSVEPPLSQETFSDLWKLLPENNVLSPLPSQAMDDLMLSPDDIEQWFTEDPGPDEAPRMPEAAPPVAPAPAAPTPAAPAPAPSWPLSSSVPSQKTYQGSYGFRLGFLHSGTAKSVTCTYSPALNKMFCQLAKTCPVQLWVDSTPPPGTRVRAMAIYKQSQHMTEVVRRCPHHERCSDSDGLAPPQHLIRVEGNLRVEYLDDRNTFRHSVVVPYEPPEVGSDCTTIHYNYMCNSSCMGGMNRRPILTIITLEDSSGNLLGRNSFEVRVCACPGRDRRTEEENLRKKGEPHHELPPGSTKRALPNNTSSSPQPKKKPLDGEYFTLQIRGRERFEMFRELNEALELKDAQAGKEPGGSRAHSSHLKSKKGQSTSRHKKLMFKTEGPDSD
Chain of human Peroxisome Proliferator-activated Receptor delta (PPARd), PPARD (gene 5467) (Q03181 whole entry, looked up): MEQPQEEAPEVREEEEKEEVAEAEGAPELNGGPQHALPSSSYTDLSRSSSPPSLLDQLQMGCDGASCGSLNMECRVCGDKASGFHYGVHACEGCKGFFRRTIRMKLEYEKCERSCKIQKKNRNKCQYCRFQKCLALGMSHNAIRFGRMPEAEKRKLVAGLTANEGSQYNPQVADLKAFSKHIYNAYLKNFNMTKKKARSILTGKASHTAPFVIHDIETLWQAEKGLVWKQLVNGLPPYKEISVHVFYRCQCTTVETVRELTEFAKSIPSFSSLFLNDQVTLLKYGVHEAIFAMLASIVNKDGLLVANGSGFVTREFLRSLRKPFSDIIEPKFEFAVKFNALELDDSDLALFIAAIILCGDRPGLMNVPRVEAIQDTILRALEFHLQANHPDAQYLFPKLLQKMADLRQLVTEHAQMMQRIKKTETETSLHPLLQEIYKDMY
Chain of human Peroxisome Proliferator-activated Receptor alpha (PPARa), PPARA (gene 5465) (Q07869 whole entry, looked up, the tested form may be a part): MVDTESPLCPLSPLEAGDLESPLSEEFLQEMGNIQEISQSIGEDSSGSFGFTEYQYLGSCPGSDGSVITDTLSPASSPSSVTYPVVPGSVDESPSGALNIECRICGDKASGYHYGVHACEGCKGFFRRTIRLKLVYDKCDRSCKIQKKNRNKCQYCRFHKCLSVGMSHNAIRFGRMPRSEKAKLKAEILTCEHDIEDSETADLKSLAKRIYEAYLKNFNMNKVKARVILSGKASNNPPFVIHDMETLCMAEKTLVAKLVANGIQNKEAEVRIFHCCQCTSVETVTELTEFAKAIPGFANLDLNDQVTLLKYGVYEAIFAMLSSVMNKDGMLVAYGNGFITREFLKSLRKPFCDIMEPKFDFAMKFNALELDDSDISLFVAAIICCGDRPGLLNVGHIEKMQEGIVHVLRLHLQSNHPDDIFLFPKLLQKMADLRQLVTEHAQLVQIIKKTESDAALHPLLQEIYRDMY
Chain of human RAR-related Orphan Receptor beta (RORb), RORB (gene 6096) (Q92753 whole entry, looked up, the tested form may be a part): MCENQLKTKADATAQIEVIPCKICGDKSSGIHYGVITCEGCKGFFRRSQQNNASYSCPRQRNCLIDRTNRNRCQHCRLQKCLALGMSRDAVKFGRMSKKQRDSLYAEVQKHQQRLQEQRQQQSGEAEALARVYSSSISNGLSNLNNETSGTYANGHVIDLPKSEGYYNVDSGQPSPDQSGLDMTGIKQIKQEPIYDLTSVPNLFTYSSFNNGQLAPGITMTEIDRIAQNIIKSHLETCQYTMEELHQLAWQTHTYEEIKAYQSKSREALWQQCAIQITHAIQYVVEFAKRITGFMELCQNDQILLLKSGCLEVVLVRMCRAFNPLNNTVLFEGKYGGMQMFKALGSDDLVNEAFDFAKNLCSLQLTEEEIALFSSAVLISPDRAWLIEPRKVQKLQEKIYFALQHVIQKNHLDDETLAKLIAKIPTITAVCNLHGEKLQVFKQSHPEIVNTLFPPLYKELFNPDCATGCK
Chain of Myc proto-oncogene protein (Homo sapiens) (P01106 whole entry, looked up): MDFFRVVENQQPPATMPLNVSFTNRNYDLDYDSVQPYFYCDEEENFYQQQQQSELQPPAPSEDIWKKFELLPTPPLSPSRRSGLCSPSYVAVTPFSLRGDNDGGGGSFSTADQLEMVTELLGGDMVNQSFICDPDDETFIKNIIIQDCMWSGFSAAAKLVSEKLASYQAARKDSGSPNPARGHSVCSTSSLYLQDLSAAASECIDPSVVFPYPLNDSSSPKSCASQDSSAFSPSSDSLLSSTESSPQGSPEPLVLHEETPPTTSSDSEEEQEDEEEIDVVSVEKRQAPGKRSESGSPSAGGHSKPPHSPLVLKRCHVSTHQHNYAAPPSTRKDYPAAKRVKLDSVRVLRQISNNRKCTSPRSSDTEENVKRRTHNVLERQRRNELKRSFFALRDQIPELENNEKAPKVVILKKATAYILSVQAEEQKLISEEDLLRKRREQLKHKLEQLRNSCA
Chain of human Retinoic Acid Receptor gamma (RARg), RARG (gene 5916) (P13631 whole entry, looked up, the tested form may be a part): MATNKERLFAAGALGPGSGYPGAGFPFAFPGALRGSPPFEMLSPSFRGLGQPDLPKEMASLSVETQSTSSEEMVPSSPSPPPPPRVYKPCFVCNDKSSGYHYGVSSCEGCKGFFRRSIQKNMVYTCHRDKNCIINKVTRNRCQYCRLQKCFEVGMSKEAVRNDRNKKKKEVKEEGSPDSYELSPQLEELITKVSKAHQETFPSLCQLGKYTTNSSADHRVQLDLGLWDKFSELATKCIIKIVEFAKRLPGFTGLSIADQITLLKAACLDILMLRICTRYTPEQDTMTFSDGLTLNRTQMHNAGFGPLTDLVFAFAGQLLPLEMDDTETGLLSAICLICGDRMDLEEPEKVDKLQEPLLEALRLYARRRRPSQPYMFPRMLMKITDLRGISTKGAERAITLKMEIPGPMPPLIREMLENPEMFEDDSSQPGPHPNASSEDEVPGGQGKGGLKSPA
Chain of Retinoic acid receptor alpha (Homo sapiens) (P10276 whole entry, looked up, the tested form may be a part): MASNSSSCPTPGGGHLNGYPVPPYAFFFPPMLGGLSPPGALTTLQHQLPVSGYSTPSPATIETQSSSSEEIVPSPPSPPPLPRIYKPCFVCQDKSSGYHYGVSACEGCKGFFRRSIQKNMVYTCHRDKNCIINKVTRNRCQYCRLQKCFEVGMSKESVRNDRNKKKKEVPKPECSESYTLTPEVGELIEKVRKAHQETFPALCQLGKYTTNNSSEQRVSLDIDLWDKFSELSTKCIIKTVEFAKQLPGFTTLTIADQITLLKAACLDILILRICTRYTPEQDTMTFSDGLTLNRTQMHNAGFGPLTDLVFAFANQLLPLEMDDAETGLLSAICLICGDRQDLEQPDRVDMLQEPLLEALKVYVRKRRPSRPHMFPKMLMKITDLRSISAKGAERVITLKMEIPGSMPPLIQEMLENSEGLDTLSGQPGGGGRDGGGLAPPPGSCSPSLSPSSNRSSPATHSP
Chain of Nuclear receptor subfamily 1 group I member 2 (Homo sapiens) (O75469 whole entry, looked up, the tested form may be a part): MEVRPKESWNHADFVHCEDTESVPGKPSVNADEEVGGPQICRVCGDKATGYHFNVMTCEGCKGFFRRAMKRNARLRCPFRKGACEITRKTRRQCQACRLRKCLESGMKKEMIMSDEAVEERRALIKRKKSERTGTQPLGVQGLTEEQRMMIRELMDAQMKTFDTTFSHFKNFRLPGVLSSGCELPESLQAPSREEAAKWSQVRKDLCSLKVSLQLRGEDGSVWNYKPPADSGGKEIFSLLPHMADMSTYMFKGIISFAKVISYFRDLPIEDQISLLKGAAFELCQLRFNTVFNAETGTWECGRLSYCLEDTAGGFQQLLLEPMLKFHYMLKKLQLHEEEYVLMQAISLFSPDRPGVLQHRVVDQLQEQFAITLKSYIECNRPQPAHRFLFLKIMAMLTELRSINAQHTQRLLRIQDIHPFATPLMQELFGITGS
Chain of human Retinoic Acid Receptor beta (RARb), RARB (gene 5915) (P10826 whole entry, looked up, the tested form may be a part): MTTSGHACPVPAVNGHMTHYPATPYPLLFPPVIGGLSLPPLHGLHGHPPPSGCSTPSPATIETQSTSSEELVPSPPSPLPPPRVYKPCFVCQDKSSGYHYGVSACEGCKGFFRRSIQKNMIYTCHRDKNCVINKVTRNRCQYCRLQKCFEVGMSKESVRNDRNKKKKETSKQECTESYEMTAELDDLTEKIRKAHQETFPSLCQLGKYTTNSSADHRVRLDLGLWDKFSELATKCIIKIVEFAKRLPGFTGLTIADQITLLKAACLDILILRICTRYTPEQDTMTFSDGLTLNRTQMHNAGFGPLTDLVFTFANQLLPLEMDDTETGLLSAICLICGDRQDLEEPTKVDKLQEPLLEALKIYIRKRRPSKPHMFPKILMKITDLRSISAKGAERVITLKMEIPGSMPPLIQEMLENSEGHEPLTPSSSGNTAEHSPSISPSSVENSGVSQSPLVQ

For `CCCCN(C)C`, the result in [1], in assay [2], in assay [3], in [4], in assay [5] and in assay [6] was inactive. The call in assay [7], in assay [8], in assay [9], in assay [10] and in assay [11] was inactive.
By AC50 is commonly meant the concentration giving half of the maximal activity seen. Turning to `Cc1ccc(N=Nc2c(O)ccc3ccccc23)c(C)c1`, the result in [1], in assay [2], in assay [3], in assay [4], in assay [14] and in assay [15] was inactive. In addition, the result in assay [17], in assay [6], in assay [18], in assay [7], in assay [10] and in assay [11] was inactive. Moreover, the AC50 in assay [12] is 1.86 µM (active); in assay [13], 1.97 µM (active); in [16], 3.39 µM (active); in assay [19] it was 15 µM (active); in assay [20] it was 6.99 µM (active); in assay [9], 3.36 µM (active).
Take `CC(C)[C@@H]1CC[C@@H](C)C[C@H]1O`: the molecule was classed as inactive in assay [1], in [2], in assay [3], in assay [12], in [4] and in [6]. Besides, the molecule was classed as inactive in [7], in assay [20], in assay [9] and in assay [11].
Regarding `COc1cc([N+](=O)[O-])ccc1N`, the outcome in [1], in assay [2], in assay [3], in assay [4], in assay [5] and in assay [9] was inactive.
`Clc1ccc2c(Cl)ccnc2c1`: the outcome in assay [1], in assay [2], in assay [3], in [4], in [5] and in assay [6] was inactive. Besides, the molecule was classed as inactive in assay [7], in assay [8] and in assay [10]. Besides, the AC50 in assay [20] was 16.9 µM (active); in assay [9], 25.8 µM (active).
For the molecule `CC(O)COc1ccccc1` (stereo unspecified), the call in [1], in assay [2], in assay [3], in assay [4], in assay [5] and in [17] was inactive. For the same molecule, the outcome in assay [7], in assay [8], in assay [20], in assay [9], in assay [10] and in assay [11] was inactive.
Take `O=S(=O)(c1ccc(OCc2ccccc2)cc1)c1ccccc1O`: the half-maximal activity concentration (AC50) in [1] is 33.4 µM (active); in [12], 8.89 µM (active); in assay [4], 31.9 µM (active); in assay [20], 0.66 µM (active); in assay [9], 3.73 µM (active). The call in assay [2], in assay [3], in [17] and in assay [6] was inactive.
Turning to `CCO[Si](CCC1CCC2OC2C1)(OCC)OCC` (stereo unspecified), the molecule was called inactive in assay [1], in assay [2], in assay [3], in assay [12], in assay [4] and in [6]. Moreover, the outcome in [8] and in [20] was inactive.
For `C[C@]12CC[C@@H]3c4ccc(O)cc4CC[C@H]3[C@@H]1CC[C@@H]2OC(=O)CCC1CCCC1`, the AC50 in assay [1] is 100 µM (active); in assay [12] it was 21.5 µM (active). Further, the outcome in assay [2], in assay [3], in [4], in assay [5], in [6] and in [9] was inactive.
As for `CCCCC(CC)C(=O)OCCOCCOCCOCCOC(=O)C(CC)CCCC` (stereo unspecified), the call in [1], in assay [2], in [3], in [4], in assay [13] and in assay [14] was inactive. Further, the outcome in [16], in [17], in [18] and in assay [20] was inactive. Moreover, the values for the AC50 in assay [12], in [19] and in [9] were 100 µM (active), 20 µM (active) and 35.3 µM (active), respectively.
With `CC1COCc2cc3c(cc21)C(C)(C)C(C)C3(C)C` (stereo unspecified), the AC50 in [1] is 170 µM (active); in [2], 120 µM (active); in [3] it was 166 µM (active); in assay [20], 66.9 µM (active); in [9], 2.14 µM (active). Moreover, the outcome in [4], in assay [17], in assay [6], in assay [7] and in [10] was inactive.
